Experimental data taken from PubChem BioAssay (NCATS).
Inconclusive results are not listed. Entries that show only a call come without a potency. Some structures have more than one record in an assay (separate samples or runs), and their calls can disagree. The source made the active and inactive calls. Unless noted, calls follow the shape of the dose curve; as a rule, active = well fitted curve in the direction sought with a large enough effect; inconclusive = small, poorly fitted or top-dose-only effect, or another doubt; inactive = no such curve, though single readings can be large; an effect the other way counts as inactive or inconclusive. Numbered stars: 1 amine (or outer) side, 2 acyl side, 3 side chain; on linkers, the order of the positions; unused ones are H or OH. Bridge positions count the residues as written; N and C are the ends. Square brackets hold non-standard residues; d marks the D form. Peptide text beside a SMILES is read from it. I, II: the chains in the order shown. Actinocin(9to1) = Cc1c2oc3c(C)ccc(C(=O)[*:1])c3nc-2c(C(=O)[*:2])c(N)c1=O; NMeV = CN[C@H](C(=O)O)C(C)C; Sar = CNCC(=O)O

Tests used:
[1] = molecular target: M-phase phosphoprotein 8 (Homo sapiens) (UniProt Q99549); test: qHTS Validation Assay for Inhibitors for MPP8 Chromodomain Interactions with Methylated Histone Tails (AID 488949); also: nearly all actives have a fitted effect of over 55% in size; also: potency is read from the fitted curve at half-maximal effect
M-phase phosphoprotein 8 (Homo sapiens), sequence (Q99549 whole entry, looked up): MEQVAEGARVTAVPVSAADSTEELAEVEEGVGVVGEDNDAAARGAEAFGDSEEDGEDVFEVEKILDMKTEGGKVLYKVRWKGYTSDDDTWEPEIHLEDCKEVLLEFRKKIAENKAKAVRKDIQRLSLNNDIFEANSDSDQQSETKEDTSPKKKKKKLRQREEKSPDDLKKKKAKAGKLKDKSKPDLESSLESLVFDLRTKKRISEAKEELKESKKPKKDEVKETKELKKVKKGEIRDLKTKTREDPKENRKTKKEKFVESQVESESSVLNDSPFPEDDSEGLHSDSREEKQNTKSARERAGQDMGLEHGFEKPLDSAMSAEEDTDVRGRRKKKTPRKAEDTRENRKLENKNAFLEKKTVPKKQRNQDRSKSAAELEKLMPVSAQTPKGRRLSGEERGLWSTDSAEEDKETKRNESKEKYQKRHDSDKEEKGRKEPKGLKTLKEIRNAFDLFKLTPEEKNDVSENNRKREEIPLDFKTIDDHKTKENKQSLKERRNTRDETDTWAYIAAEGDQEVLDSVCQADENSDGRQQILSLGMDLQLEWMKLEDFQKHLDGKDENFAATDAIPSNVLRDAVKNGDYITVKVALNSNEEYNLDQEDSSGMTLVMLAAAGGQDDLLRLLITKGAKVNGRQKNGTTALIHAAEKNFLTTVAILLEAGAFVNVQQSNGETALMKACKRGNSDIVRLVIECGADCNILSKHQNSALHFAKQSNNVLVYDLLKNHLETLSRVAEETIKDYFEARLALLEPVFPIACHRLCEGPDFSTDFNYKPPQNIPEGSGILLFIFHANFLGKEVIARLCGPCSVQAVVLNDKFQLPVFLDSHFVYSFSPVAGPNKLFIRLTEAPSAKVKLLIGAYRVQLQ
Procedure, shortened: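 Disruption of the preformed MPP8–trimethyl-H3K9 peptide complex (both 50 nM, 30 min, RT) is measured after 30 min compound exposure, using AlphaScreen proximity beads; aurintricarboxylic acid titration serves as plate control.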

[2] = molecular target: Chromobox protein homolog 1 (Homo sapiens) (UniProt P83916); test: qHTS Validation Assay for Inhibitors of HP1-beta Chromodomain Interactions with Methylated Histone Tails (AID 488953);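 also: loss of AlphaScreen luminescence from HP1-beta binding biotinylated H3K9me3 peptide; series mostly up to about 110 µM; nearly all actives have a fitted effect of over 50% in size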
Chromobox protein homolog 1 (Homo sapiens), sequence (P83916 whole entry, looked up): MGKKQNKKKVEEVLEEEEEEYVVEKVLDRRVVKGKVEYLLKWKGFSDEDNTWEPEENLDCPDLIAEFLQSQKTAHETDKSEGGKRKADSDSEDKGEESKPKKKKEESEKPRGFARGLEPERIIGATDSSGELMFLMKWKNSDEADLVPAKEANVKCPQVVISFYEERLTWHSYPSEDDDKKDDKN
Procedure, shortened: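 Measured as loss of AlphaScreen luminescence from streptavidin donor and nickel acceptor beads (10 ug/mL final) bridging HP1-beta and biotin-H3(1-18)K9me3, each 50 nM. Compounds met the preassembled complex for 30 min at RT.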

[3] = molecular target: Methanococcus maripaludis chaperonin (MmCpn) (UniProt Q6LX38); test: High-Throughput Screening for Modulators of Cytosolic Chaperonin Activity: MmCpn Primary Screen (AID 488978);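 also: 50 nM MmCpn enzyme hydrolysing 30 µM ATP at 37 °C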
Procedure, shortened: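 Measures ATPase turnover of the M. maripaludis chaperonin (50 nM final) against 30 uM ATP over 10 min at 37C, with compound added 5 min beforehand at room temperature. ADP is quantified by HTRF immunodetection.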

[4] = molecular target: Transient receptor potential cation channel subfamily V member 1 (Homo sapiens) (UniProt Q8NER1); test: HTS Assay for Compounds that Act as Enhancers of the Vanilloid Receptor 1 (AID 488979)
Procedure, shortened: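 TRPV1-expressing cells loaded with Fluo-8 calcium dye; compounds added and calcium influx read kinetically for 3 min (agonist phase), then capsaicin at EC20 added and read 2 min more for enhancement. Fluorescence ex 480/em 520 nm.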

[5] = molecular target: Thyrotropin receptor (Homo sapiens) (UniProt P16473); test: qHTS Assay for Antagonists of the Thyroid Stimulating Hormone Receptor (AID 488980); also: series mostly up to about 58 µM
Thyrotropin receptor (Homo sapiens), sequence (P16473 whole entry, looked up): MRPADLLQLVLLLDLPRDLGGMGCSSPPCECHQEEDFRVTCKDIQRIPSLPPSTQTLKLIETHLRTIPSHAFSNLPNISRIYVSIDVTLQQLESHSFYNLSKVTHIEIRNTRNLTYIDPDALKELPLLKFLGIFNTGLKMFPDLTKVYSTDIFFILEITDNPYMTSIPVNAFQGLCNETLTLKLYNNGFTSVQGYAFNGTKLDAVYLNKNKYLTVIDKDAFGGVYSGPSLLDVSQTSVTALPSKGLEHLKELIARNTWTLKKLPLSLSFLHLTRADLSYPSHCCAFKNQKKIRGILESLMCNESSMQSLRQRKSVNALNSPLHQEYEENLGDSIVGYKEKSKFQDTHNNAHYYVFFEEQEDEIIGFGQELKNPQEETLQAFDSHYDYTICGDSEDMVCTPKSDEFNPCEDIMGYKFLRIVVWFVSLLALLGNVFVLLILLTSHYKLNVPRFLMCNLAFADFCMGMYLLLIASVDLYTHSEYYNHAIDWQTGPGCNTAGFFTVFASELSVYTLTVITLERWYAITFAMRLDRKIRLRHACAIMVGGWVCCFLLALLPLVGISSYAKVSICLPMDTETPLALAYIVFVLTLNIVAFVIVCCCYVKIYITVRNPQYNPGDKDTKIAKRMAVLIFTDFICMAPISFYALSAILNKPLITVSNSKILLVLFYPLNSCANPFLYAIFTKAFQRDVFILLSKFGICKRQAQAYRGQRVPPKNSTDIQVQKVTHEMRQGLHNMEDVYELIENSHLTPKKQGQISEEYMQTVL
Procedure, shortened: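 Cells expressing human TSHR (HEK293) are dispensed in HBSS/HEPES containing 70 uM RO 20-1724, compound is added, then TSH at EC80 (4 nM final). Antibody in lysis buffer follows, 30 minutes at room temperature before HTRF detection.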

[6] = molecular target: D(1A) dopamine receptor (Homo sapiens) (UniProt P21728); test: HTS Assay for Allosteric Agonists of the Human D1 Dopamine Receptor: Primary Screen for Agonists (AID 488981)
D(1A) dopamine receptor (Homo sapiens), sequence (P21728 whole entry, looked up): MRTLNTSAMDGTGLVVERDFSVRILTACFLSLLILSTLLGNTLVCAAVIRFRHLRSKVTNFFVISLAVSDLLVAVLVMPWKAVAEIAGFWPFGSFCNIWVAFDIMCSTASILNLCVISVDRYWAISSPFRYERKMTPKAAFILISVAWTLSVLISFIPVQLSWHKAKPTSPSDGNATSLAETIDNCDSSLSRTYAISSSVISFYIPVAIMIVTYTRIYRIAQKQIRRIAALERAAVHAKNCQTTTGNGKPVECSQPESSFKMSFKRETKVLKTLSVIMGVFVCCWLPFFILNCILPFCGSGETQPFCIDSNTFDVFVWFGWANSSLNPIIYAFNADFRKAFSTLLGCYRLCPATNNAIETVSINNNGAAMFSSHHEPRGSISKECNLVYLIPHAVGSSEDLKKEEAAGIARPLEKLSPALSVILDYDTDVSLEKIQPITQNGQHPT
Procedure, shortened: (§1)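 Tetracycline-induced HEK293 T-REx cells force-coupled to calcium signalling were incubated overnight at 30 C and dye-loaded at room temperature. Calcium flux over 180 s after compound addition flagged agonists; a further 180 s read after EC20 dopamine flagged potentiators.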

[7] = molecular target: D(1A) dopamine receptor (Homo sapiens) (UniProt P21728); test: HTS Assay for Allosteric Agonists of the Human D1 Dopamine Receptor: Primary Screen for Potentiators (AID 488982); also: potency is read from the fitted curve at half-maximal effect
Procedure, shortened: as §1

[8] = molecular target: D(1A) dopamine receptor (Homo sapiens) (UniProt P21728); test: HTS Assay for Allosteric Agonists of the Human D1 Dopamine Receptor: Primary Screen for Antagonists (AID 488983);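 also: calcium flux response to an EC80 dopamine challenge measured with no-wash dye; nearly all actives have a fitted effect of over 65% in size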; also: potency is read from the fitted curve at half-maximal effect
Procedure, shortened: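 Screening of inducible HEK293 T-REx D1 cells: compound first, EC80 dopamine 180 s later, each phase read kinetically for calcium over 180 s.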

[9] = Validation screen for small molecules that induce genotoxicity in human embryonic kidney (HEK293T) cells expressing luciferase-tagged ELG1 (AID 493106); also: potency is read from the fitted curve at half-maximal effect
Procedure, shortened: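 Reporter-gene quantitative HTS in HEK293T cells carrying luciferase-tagged ELG1, whose level climbs under genotoxic stress. Compound exposure lasts 16 hr at 37 °C before luciferase detection.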

[10] = molecular target: ATPase family AAA domain-containing protein 5 (Homo sapiens) (UniProt Q96QE3); test: Validation screen for small molecules that inhibit ELG1-dependent DNA repair in human embryonic kidney (HEK293T) cells expressing luciferase-tagged ELG1 (AID 493107); also: nearly all actives have a fitted effect of over 70% in size; also: potency is read from the fitted curve at half-maximal effect
Procedure, shortened: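 Quantitative HTS in HEK293T cells carrying luciferase-tagged ELG1, stimulated with 5-fluorouridine alongside compound for 16 hr. Loss of luciferase signal marks inhibition of ELG1 response.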

[11] = molecular target: Thyrotropin-releasing hormone receptor (Homo sapiens) (UniProt P34981); test: qHTS for Small Molecule Agonists and Allosteric Enhancers of Human TRH Receptor: Validation Screen for Agonists (AID 493127;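 active = calcium activation more than 3 SD above the typical response in the agonist read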;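 also: intracellular calcium rise by fluo-8 fluorescence before TRH EC20 addition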); conditions: TRH receptor agonist cell assay; at 2 µM; stronger effect = higher value
Thyrotropin-releasing hormone receptor (Homo sapiens), sequence (P34981 whole entry, looked up): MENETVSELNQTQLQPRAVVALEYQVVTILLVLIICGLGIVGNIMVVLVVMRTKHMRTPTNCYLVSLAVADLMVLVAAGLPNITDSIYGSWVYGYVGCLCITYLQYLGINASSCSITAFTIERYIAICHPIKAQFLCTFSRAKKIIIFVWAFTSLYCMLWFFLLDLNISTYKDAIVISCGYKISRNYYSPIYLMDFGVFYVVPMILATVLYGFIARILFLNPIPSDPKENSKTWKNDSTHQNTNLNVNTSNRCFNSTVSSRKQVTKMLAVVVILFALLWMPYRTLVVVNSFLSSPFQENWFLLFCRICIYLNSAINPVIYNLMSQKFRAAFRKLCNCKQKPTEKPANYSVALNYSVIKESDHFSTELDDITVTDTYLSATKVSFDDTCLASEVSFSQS
Procedure, shortened: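 Gq-coupled calcium mobilization in TRHR cells after compound addition, monitored kinetically with fluo-8 dye on an FDSS reader.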

[12] = molecular target: Phosphoglycerate kinase, glycosomal (Trypanosoma brucei brucei) (UniProt P07378); test: qHTS Validation Assay to Find Inhibitors of Phosphoglycerate Kinase (AID 504547); also: potency is read from the fitted curve at half-maximal effect
Phosphoglycerate kinase, glycosomal (Trypanosoma brucei brucei), sequence (P07378 whole entry, looked up): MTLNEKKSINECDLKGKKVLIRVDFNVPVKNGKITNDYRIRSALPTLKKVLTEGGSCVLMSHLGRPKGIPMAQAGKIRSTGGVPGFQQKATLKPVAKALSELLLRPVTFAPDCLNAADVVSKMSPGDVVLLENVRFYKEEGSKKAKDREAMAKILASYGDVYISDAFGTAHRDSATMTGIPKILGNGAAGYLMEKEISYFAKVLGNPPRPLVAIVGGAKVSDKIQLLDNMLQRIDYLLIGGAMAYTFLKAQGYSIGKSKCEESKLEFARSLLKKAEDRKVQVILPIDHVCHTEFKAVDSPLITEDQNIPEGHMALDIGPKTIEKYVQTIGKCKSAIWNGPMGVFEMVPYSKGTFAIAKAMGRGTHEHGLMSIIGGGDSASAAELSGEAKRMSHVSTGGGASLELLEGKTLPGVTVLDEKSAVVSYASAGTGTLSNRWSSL
Procedure, shortened: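 Substrate/PGK mix plus compound; reaction started with GAPDH (100nM final) to form 1,3-BPG; 60 min RT; Kinase-Glo Plus 10 min; luminescence. TEA 100mM pH 7.6, MgCl2 5mM, Tween-20 0.01%.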

[13] = molecular target: phosphoglycerate mutase (Leishmania major) (UniProt Q4Q090); test: qHTS Validation Assay to Find Inhibitors of Phosphoglycerate Mutase (AID 504548);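 also: end-point luminescence from Kinase-GloPlus after the PGAM reaction; series mostly up to about 58 µM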
phosphoglycerate mutase (Leishmania major), sequence (Q4Q090 1-553): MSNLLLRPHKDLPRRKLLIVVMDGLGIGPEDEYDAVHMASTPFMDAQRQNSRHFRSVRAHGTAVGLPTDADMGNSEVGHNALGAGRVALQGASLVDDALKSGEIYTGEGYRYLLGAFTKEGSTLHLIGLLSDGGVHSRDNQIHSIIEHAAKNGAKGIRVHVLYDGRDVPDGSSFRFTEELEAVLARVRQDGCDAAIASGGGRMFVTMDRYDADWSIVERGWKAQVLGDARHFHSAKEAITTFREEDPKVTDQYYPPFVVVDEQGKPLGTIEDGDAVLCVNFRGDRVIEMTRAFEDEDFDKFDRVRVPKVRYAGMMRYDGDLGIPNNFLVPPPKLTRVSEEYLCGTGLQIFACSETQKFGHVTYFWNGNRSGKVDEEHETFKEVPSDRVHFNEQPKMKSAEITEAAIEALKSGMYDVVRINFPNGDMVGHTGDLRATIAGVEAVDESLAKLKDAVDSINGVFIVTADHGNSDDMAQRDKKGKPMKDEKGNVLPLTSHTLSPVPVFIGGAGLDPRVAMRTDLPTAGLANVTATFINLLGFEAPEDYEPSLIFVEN
Procedure, shortened: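 Inhibition of L. major PGAM was assessed by Kinase-GloPlus luminescence following a 45-minute room-temperature reaction with enzyme at 1.25nM final.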

[14] = molecular target: Ubiquitin carboxyl-terminal hydrolase 1 (Homo sapiens) (UniProt O94782); test: Inhibitors of USP1/UAF1: Pilot qHTS (AID 504865);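 also: rhodamine fluorescence freed from ubiquitin-rhodamine substrate followed over time; top concentration of the series differs between compounds; nearly all actives have a fitted effect of over 35% in size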
Ubiquitin carboxyl-terminal hydrolase 1 (Homo sapiens), sequence (O94782 whole entry, looked up): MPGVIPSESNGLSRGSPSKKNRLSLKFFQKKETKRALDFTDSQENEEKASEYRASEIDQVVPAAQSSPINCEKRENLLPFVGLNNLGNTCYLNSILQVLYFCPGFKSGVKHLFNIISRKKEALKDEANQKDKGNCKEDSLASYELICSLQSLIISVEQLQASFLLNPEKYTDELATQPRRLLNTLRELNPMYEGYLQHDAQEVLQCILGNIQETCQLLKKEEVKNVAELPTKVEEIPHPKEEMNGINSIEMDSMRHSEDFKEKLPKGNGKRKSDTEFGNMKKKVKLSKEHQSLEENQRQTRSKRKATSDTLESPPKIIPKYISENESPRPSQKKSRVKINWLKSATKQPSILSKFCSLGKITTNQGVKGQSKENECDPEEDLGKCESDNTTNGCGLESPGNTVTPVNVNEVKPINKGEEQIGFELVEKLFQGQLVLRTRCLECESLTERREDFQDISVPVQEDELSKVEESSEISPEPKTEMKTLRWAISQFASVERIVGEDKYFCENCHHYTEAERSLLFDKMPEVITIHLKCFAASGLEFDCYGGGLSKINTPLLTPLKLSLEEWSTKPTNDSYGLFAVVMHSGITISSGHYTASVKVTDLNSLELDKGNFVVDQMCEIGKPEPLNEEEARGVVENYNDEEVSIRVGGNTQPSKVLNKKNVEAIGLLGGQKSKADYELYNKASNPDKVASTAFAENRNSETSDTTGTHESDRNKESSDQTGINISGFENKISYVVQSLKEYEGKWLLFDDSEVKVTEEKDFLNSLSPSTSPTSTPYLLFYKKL
Procedure, shortened: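 Kinetic fluorescence assay: 1nM USP1/UAF1, 15 min compound preincubation, then 150nM Ub-Rho; 480/540 nm.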

[15] = Inducers of the Endoplasmic Reticulum Stress Response (ERSR) in human glioma: Validation (AID 504836)
Procedure, shortened: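 Stably transfected U87-MG human glioma cells carrying a GRP78-based luminescent sensor were seeded at 1000 cells/well, pin-dosed with compounds and incubated 16 h. Luciferase reagent was then added, and end-point luminescence was read after 10 min at room temperature.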

[16] = molecular target: ATP-dependent 6-phosphofructokinase (Trypanosoma brucei brucei) (UniProt O15648); test: qHTS Assay to Find Inhibitors of T. brucei phosphofructokinase: hit validation (AID 492961);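 also: luminescence reports ADP formed as PFK phosphorylates fructose-6-phosphate with ATP; series mostly up to about 51 µM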
ATP-dependent 6-phosphofructokinase (Trypanosoma brucei brucei), sequence (O15648 whole entry, looked up): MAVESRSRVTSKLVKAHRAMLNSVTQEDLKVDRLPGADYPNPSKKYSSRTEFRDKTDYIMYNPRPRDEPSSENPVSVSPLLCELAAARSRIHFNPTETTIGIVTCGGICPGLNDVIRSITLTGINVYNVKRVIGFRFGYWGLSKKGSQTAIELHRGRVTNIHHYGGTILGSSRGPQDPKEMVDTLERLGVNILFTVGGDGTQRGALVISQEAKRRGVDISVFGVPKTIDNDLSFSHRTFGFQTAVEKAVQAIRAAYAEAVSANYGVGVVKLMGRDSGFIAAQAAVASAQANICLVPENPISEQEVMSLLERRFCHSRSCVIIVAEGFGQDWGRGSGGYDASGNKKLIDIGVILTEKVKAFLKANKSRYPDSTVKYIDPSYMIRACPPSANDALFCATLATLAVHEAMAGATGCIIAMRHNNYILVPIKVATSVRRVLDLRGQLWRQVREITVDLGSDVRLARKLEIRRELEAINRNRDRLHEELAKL
Procedure, shortened: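 Reaction: 0.1 M triethanolamine pH 8.0, 5 mM MgCl2, F6P 0.5 mM, ATP 0.1 mM, PFK 1.25 nM, 45 min RT. Read-out: ADP-Glo luminescence. Analysis: concentration-response fits, classed by r2 and efficacy.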

[17] = Nrf2 qHTS screen for inhibitors: Validation (AID 493153; active = well fitted inhibition curve with a large enough effect in the main read-out, with a control signal flat, not every such curve was filed as active); conditions: Potency: luciferase luminescence; viability change: measured here: cytotoxicity max response
Procedure, shortened: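 Dose-response validation uses reporter A549 cells with firefly luciferase under an antioxidant response element. Compounds stay on cells 18-24 h at 37°C, and luminescence indicates Nrf2-driven transcription.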

[18] = qHTS for Inhibitors of Cell Surface uPA Generation: Validation Assay (AID 493164);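 also: RAW 264.7 macrophage cells exposed to compound for 18 h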
Procedure, shortened: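 RAW 264.7, 4000 cells/well, o/n plating; cpd 7-pt 1:5 dilution 2.45 nM–38.3 uM final; 18 h, 37 C/5% CO2; ATP-Lite, 5 s luminescence exposure.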

COC[C@H]1OC(=O)c2coc3c2[C@@]1(C)C1=C(C3=O)C2CCC(=O)[C@@]2(C)C[C@H]1OC(C)=O (stereo not given in full)
Potency [1]: inactive | Potency [2]: inactive | outcome [3]: inactive | outcome [4]: inactive | outcome [5]: inactive | Potency [6]: inactive | Potency [7]: inactive | Potency [8]: inactive | Potency [9]: inactive | Potency [10]: inactive | activation [11]: 0.25% (inactive) | Potency [12]: inactive | outcome [13]: inactive | Potency [14]: inactive

CNCCC(Oc1ccc(C(F)(F)F)cc1)c1ccccc1 (stereo not given)
Potency [2]: inactive | outcome [15]: inactive

CCOP(=S)(OCC)Oc1cc(C)nc(C(C)C)n1
outcome [16]: inactive

Oc1ccccc1-c1ccccc1
outcome [16]: inactive | Potency [14]: inactive

O=[N+]([O-])c1cc([As](=O)(O)O)ccc1O
outcome [16]: inactive | Potency [14]: inactive

CC(C)=CC1C(C(=O)OCc2cccc(Oc3ccccc3)c2)C1(C)C (stereo not given)
outcome [16]: inactive

CC[C@@H](CO)NC(=O)[C@@H]1C=C2c3cccc4[nH]cc(c34)C[C@H]2N(C)C1
outcome [3]: inactive | Potency [6]: inactive | Potency [7]: inactive | Potency [8]: 0.447 µM (active) | Potency [9]: inactive | Potency [10]: inactive | Potency [17]: inactive | viability change [17]: -12.7% | outcome [18]: inactive | Potency [12]: inactive | outcome [13]: inactive | outcome [15]: inactive | Potency [14]: inactive

CN1C(=S)CN=C(c2ccccc2)c2cc(Cl)ccc21
outcome [16]: inactive

CN1CCN(C(=O)O[C@H]2c3nccnc3C(=O)N2c2ccc(Cl)cn2)CC1
outcome [16]: inactive

CC[N+](CC)(CC)CC
Potency [1]: inactive | outcome [4]: inactive | outcome [5]: inactive | outcome [16]: inactive | outcome [15]: inactive | Potency [14]: inactive

c1ccc2c(c1)Nc1ccccc1S2
outcome [16]: inactive

CC[C@@H](CO)NC(=O)[C@@H]1C=C2c3cccc4c3c(cn4C)C[C@H]2N(C)C1
Potency [1]: inactive | outcome [3]: inactive | Potency [6]: inactive | Potency [7]: inactive | outcome [16]: inactive | Potency [9]: inactive | Potency [10]: inactive | Potency [17]: inactive | viability change [17]: -1.92% | outcome [18]: inactive | Potency [12]: inactive | outcome [13]: inactive | outcome [15]: inactive | Potency [14]: inactive

OCCOc1ccccc1
outcome [16]: inactive | Potency [14]: inactive

CCn1cc(C(=O)O)c(=O)c2ccc(C)nc21
Potency [1]: inactive | outcome [4]: inactive | outcome [5]: inactive | activation [11]: 1.06% (inactive) | outcome [15]: inactive

Oc1cc(Cl)ccc1Oc1ccc(Cl)cc1Cl
outcome [16]: inactive | Potency [14]: inactive

CCCC1CCCCN1 (stereo not given)
outcome [16]: inactive | Potency [14]: inactive

Cc1ccc(-c2nc3ccc(C)cn3c2CC(=O)N(C)C)cc1
outcome [16]: inactive | Potency [14]: inactive

CCC(COC(=O)c1cc(OC)c(OC)c(OC)c1)(c1ccccc1)N(C)C (stereo not given)
outcome [16]: inactive

C=C1CC[C@@]2(O)[C@H]3Cc4ccc(O)c5c4[C@@]2(CCN3CC2CC2)[C@H]1O5
outcome [16]: inactive | Potency [14]: inactive

Cc1c2oc3c(C)ccc(C(=O)N[C@@H]4C(=O)N[C@H](C(C)C)C(=O)N5CCC[C@H]5C(=O)N(C)CC(=O)N(C)[C@@H](C(C)C)C(=O)O[C@@H]4C)c3nc-2c(C(=O)N[C@@H]2C(=O)N[C@H](C(C)C)C(=O)N3CCC[C@H]3C(=O)N(C)CC(=O)N(C)[C@@H](C(C)C)C(=O)O[C@@H]2C)c(N)c1=O (I: T[dV]P[Sar][NMeV] / II: T[dV]P[Sar][NMeV]; ester I:1-I:C, II:1-II:C; linker I:N-II:N via Actinocin(9to1))
outcome [16]: inactive

COc1cc2c(c(OC)c1OC)-c1ccc(OC)c(=O)cc1[C@@H](NC(C)=O)CC2
Potency [2]: inactive | Potency [9]: 0.461 µM (active) | outcome [15]: inactive | Potency [14]: inactive

CCOC(=O)C1(c2ccccc2)CCN(CCC(C#N)(c2ccccc2)c2ccccc2)CC1
outcome [16]: inactive

CC1OC(C)OC(C)O1 (stereo not given)
outcome [16]: inactive | Potency [14]: inactive

FC(F)(F)c1cccc(C2=CCN(CCc3ccc4ccccc4c3)CC2)c1
outcome [16]: inactive

CCN(C(C)=O)c1cccc(-c2ccnc3c(C#N)cnn23)c1
outcome [16]: inactive | Potency [14]: inactive

O=c1c(O)c(-c2ccc(O)c(O)c2)oc2cc(O)cc(O)c12
Potency [1]: 39.8 µM (active) and inactive | Potency [7]: 4.11 µM (active) | Potency [10]: 20.6 µM (active) | Potency [12]: 7.57 µM (active) | outcome [15]: inactive
